A selection: hits, their analogues and other compounds. The true share with any hit is near 19%.
MCF10A rerep: induces DNA re-replication in MCF 10a normal breast cells; 350,000 compounds, 2.9% hits; MCF 10A DNA re-replication, Hoechst nuclear intensity, 48 h; AID 624296; Potency, µM (titrated, usually from 46.1 µM), for the others: at the highest dose activity, positive = re-replication, most hits filed as activators; further: potency means the concentration at half of the fitted maximal effect; % of control where 0% means no effect; nearly all actives have a fitted effect of over 50% in size
TDP1 cell CPT: growth inhibition of DT40 Tdp1-/-;hTDP1 cells with camptothecin (screen for TDP1 inhibitors); 420,000 compounds, 12% hits; chicken DT40 Tdp1-/-;hTDP1 cells + 20 nM CPT, ATP luminescence, 48 h; Potency, µM (series often up to 46.2 µM), for the others: at the top dose activity change, negative = growth inhibition, actives largely listed as inhibitors; further: potency means the concentration at half of the fitted maximal effect; on the % scale 0 is the no-effect control and ±100 the full control effect; nearly all actives have a fitted effect of over 55% in size
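Chicken DT40 Tdp1-/- cells stably complemented with human TDP1 were seeded at 400 cells/well in medium containing 20 nM camptothecin, exposed to pin-transferred compounds, and grown at 37 °C for at least 48 hr. Viability was read as ATP luminescence.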
SW480 rerep: inducers of DNA re-replication in SW480 colon cancer cells; SW480 DNA re-replication, Hoechst DNA content imaging, 48 h; Potency, µM (titrated, usually from 46.1 µM), without a hit: at the top dose re-replication activation, usual class: activators; 340,000 compounds, 1.8% hits; AID 624297; further: potency means the concentration at half of the fitted maximal effect; % of control where 0% means no effect; nearly all actives have a fitted effect of over 55% in size
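Quantitative HTS format with DMSO vehicle controls; 48 hr drug incubation at 37 C, then 40 min Hoechst staining and scanning imager measurement at 405 nm excitation.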
IL-1B inflam inh: inflammasome signaling inhibition, IL-1 beta readout | 360,000 compounds, 4.7% hits | activity change, % at 57.5 µM | AID 743279 | THP-1 LPS/ATP IL-1B secretion, AlphaLISA, 16 h; stronger effect = lower value; in the data active means activity change below about -50%; inconclusive means mostly about -30% to -49%; further: on the % scale 0 is the no-effect control and ±100 the full control effect
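THP-1 cells pretreated 1 hr with compounds (up to 57.5 uM final), then stimulated with LPS (250 ng/mL final) plus ATP (1.25 mM final); secreted IL-1B measured by AlphaLISA after 16 hr, decreased signal indicating inhibition.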
Chronic BCR inh: inhibitors of chronic active B-cell receptor signaling. ABC-DLBCL IkBa-CBG/CBR reporter, luminescence ratio, 4 h. Potency, µM (titrated, usually from 46.1 µM), inactives show top-dose activity change, negative = inhibition, most hits filed as inhibitors. 340,000 compounds, 0.05% hits. AID 493014; active means well fitted inhibition curve with a large enough effect in the signal ratio, with a control signal flat, not every such curve was filed as active; inconclusive means small, poorly fitted or top-dose-only effect, or effect the other way, or a change in a side signal; the % refers to the signal ratio;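 further: potency means the concentration at half of the fitted maximal effect; plate controls were basal doxycycline-induced cells for no effect and cells given 10 µM MG132 for full effect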
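Compounds up to 46 uM were incubated four hours with TMD8 cells whose green CBG68 luciferase is fused to IkappaBalpha; red CBR luminescence normalised the signal, and concentration-effect curves were fitted to fusion, red and ratio data.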
TDP1 cell noCPT: qHTS for Inhibitors of human tyrosyl-DNA phosphodiesterase 1 (TDP1): qHTS in cells in absence of CPT | Potency, µM (highest dose often 46.2 µM), for inactives: top-dose activity change, negative = growth inhibition, most hits filed as inhibitors | DT40 Tdp1-/- hTDP1 cells, no CPT, ATP luminescence, 48 h | 420,000 compounds, 15% hits; further: potency means the concentration at half of the fitted maximal effect; on the % scale 0 is the no-effect control and ±100 the full control effect; nearly all actives have a fitted effect of over 55% in size
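Seeded 400 DT40-hTDP1 cells/well (vehicle DMSO, no 20 nM CPT); pinned compounds; ≥48 hr at 37 °C; CellTiter-Glo luminescence as viability measure.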
The depositor's hits bear a star; ? = inconclusive; · = no result shown; [ ] = dose if it differs, or a comment. Unless noted, the call rests on the fitted dose curve; in most records, active means well fitted curve in the direction sought with a large enough effect; inconclusive means small, poorly fitted or top-dose-only effect, or another doubt; inactive means no such curve, though single readings can be large; an effect the other way counts as inactive or inconclusive.

SMILES	MCF10A rerep	TDP1 cell CPT	SW480 rerep	IL-1B inflam inh	Chronic BCR inh	TDP1 cell noCPT
Cc1ccc2nc(N/N=C/c3ccco3)cc(C)c2c1	16µM*	8.2µM*	?	-56*	?	10µM*
Cn1c(NCCO)nc2c1c(=O)n(Cc1cccc(F)c1)c(=O)n2C	·	6%	·	·	·	-17%
COc1ccc(CCNC(=O)COc2ccc(N(C)S(=O)(=O)c3ccc(C)cc3)cc2)cc1OC	10%	?	-6%	?	7%	16µM*
CC1=C(C(=O)N2CCOCC2)CC(CC(=O)NCCc2ccccn2)C(=O)N1CCCN1CCCC1=O (stereo not drawn)	·	-8%	·	0	·	-25%
CCNc1ncc2nc(-c3ccccc3)c(=O)n(Cc3cccs3)c2n1	·	1%	·	·	·	-12%
CN(CC(=O)Nc1ccccc1C(=O)NC1CC1)Cc1ccc(N(C)C)cc1	-1%	4%	-3%	-23	?	7%
CCOc1ccc(CCNc2nc3c(c(=O)n(C)c(=O)n3C)n2CC)cc1OCC	0%	16µM*	-1%	2	?	14µM*
CCN(Cc1ccncc1)C(=O)c1cc(COc2c(F)cccc2F)on1	12%	?	-6%	-5	6%	-30%
Nc1nonc1-n1nnc(C(=O)N/N=C/c2cc(Br)cs2)c1-c1ccccc1	5%	?	6%	-92*	?	?
O=S(=O)(c1ccc(Cl)cc1)N1CCC(c2nc3ccccc3[nH]2)CC1	6%	?	?	3	0%	12µM*
Cc1cc(N2CCN(C)CC2)nc2ccc(NC(=S)N3CCC4(CC3)OCCO4)cc12	-6%	16%	-4%	5	?	5%
CN(C)Cc1c(C(=O)N/N=C/c2ccc(OCc3c(F)cccc3Cl)cc2)nnn1-c1nonc1N	27%	?	-10%	-2	-4%	13µM*
COc1cc(CC(=O)OCC(=O)NCc2ccco2)cc(OC)c1OC	-6%	2%	-16%	2	-2%	13%
COc1cc(OC)cc(C(=O)NNC(=O)CCc2nc3ccccc3c(=O)[nH]2)c1	7%	4%	?	0	-6%	15%
COc1ccc(S(=O)(=O)N2CCCC2CNC(=O)C(=O)Nc2ccc(C)cc2)cc1 (stereo not drawn)	2%	?	-84%	-23	?	?
CN1CCN(CCOc2ccc(Cc3ccccc3)cc2)CC1	?	?	0%	-13	1%	4.6µM*
CN1CCN(C(=O)c2ccc3c(c2)N(Cc2ccccc2)CCS3)CC1	5%	?	-4%	-19	21%	?
Cn1cnnc1SCc1ccc(C(=O)N/N=C(/CCC(=O)O)c2ccc(C(C)(C)C)cc2)cc1	0%	-1%	-2%	8	·	-8%
CCOC(=O)N1CCN(S(=O)(=O)c2ccc(OC)c(Cl)c2Cl)CC1	-4%	?	4%	-3	?	13µM*
CSCCC(NS(=O)(=O)c1cccc(C(F)(F)F)c1)C(=O)Nc1ccccc1N1CCCC1 (stereo not drawn)	14%	?	?	-7	?	?
CC(C)CC1C(C#N)=C(N)OC2=C1C(=O)CC(c1ccccc1)C2 (stereo not drawn)	21%	-9%	-49%[1.84 µM]	?	-1%	1%
Clc1nc(Cl)nc(-c2cn(-c3ccccc3)c3ccccc23)n1	8%	-9%	6%	39	7%	-7%
COc1ccc(S(=O)(=O)N2CCC(C(=O)Nc3ccc(S(=O)(=O)N4CCCC4)cc3)CC2)cc1OC	-1%	?	-475%	-12	11%	29µM*
COC(=O)CC1Oc2ccccc2-n2cc(-c3ccc(F)cc3)nc21 (stereo not drawn)	·	9.2µM*	·	·	·	8.2µM*
Cc1cc(/C=C2/NC(=O)NC2=O)c(C)n1C	-10%	?	2%	18	-1%	?
SMILES	MCF10A rerep	TDP1 cell CPT	SW480 rerep	IL-1B inflam inh	Chronic BCR inh	TDP1 cell noCPT
CCCN1CNc2c(c(=O)[nH]c(=S)n2CCc2ccccc2Cl)C1	·	?	·	·	·	11µM*
CCN1CCN(c2ccc(S(=O)(=O)N3CCCCC3)cc2NC(=O)c2cccc(OC(F)F)c2)CC1	7%	?	15%	?	-1%	21µM*
Clc1cccc(/C=N/Nc2nc(Cl)nc3ccccc23)c1	16%	23µM*	?	-17	?	?
CS(=O)(=O)Nc1cccc(C2=NN(C(=O)c3ccccc3Cl)C(c3ccccc3O)C2)c1 (stereo not drawn)	10%	15µM*	-4%	24	-16%	29µM*
O=C(CCCn1c(=O)c2cccn2c2cccnc21)Nc1ccccc1C(F)(F)F	·	-14%	·	·	·	-15%
COC(=O)[C@@]1(Cc2ccc(OC)cc2)[C@H]2c3cc(C(=O)N4CCCC4)n(Cc4ccccc4)c3C[C@H]2CN1C(=O)c1ccccc1	·	?	·	-66*	·	16µM*
Cc1ccc(NC(=O)CCc2nnc3n(CC(C)C)c(=O)c4ccccc4n23)cc1C	·	26µM*	·	·	·	23µM*
Nc1ccccc1N1CCN(C(=O)c2ccccc2)CC1	-2%	-21%	-4%	-3	-14%	-7%
c1ccc(-c2csc(Nc3ncccn3)n2)cc1	2%	?	-4%	39	?	?
CCOC(=O)C1CCCN(C(=O)Cn2ncc3c(C)n(Cc4ccc(Cl)cc4)c(C)c3c2=O)C1 (stereo not drawn)	·	8.2µM*	·	·	·	8.2µM*
CN1CCc2c(sc(NC(=O)c3ccc(S(=O)(=O)N4CCCCCC4)cc3)c2C(N)=O)C1	16µM*	18µM*	17%	-96*	-1%	12µM*
O=C1NCCOC(=O)[C@@H](Cc2ccc(F)cc2)C/C=C\C[C@@H]1CC(=O)N(CCO)Cc1ccccc1	-2%	18µM*	-14%	8	0%	21µM*
CC1=C(C(=O)N2CCOCC2)CC(CC(=O)NCCc2ccccn2)C(=O)N1Cc1ccc(C(C)(C)C)cc1 (stereo not drawn)	·	-24%	·	26	·	-18%
Cc1noc(C)c1S(=O)(=O)N(C)C[C@H]1Oc2ccc(NC(=O)NC(C)C)cc2C(=O)N([C@H](C)CO)C[C@@H]1C	17%	24%	-12%	18	-3%	16%
N#C/C(=C\c1cn(CC(=O)N2CCCCC2)c2ccccc12)C(=O)NCc1ccc2c(c1)OCO2	1%	-6%	1.6µM*	-17	3%	1%
